In assay [1] the target is Serine/threonine-protein kinase PAK 6 (Homo sapiens) (UniProt Q9NQU5). To be noted: at 1 µM.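 Also: values are mean percent inhibition of PAK6 kinase.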
In assay [2] the test system is Tyrosine-protein kinase ABL1 (Homo sapiens), P00519 [E255K]. To be noted: at 0.1 µM.
Assay [3] has the same test system. To be noted: at 1 µM.
The subject of assay [4] is Tyrosine-protein kinase ABL1 (Homo sapiens), P00519 [H396P]. To be noted: at 0.1 µM.
For assay [5] the test system is unchanged. To be noted: at 1 µM.
For assay [6], the system named is Tyrosine-protein kinase ABL1 (Homo sapiens), P00519 [M351T]. To be noted: at 0.1 µM.
Assay [7] shares this test system. To be noted: at 1 µM.
In assay [8] the test system is Tyrosine-protein kinase ABL1 (Homo sapiens), P00519 [Q252H]. To be noted: at 0.1 µM.
Assay [9] has the same test system. To be noted: at 1 µM.
The test system of assay [10] is Tyrosine-protein kinase ABL1 (Homo sapiens), P00519 [T315I]. To be noted: at 0.1 µM.
Assay [11] has the same test system. To be noted: at 1 µM.
For assay [12], the system named is Tyrosine-protein kinase ABL1 (Homo sapiens), P00519 [Y253F]. To be noted: at 0.1 µM.
For assay [13] the test system is unchanged. To be noted: at 1 µM.
Assay [14] has as its target Tyrosine-protein kinase ABL1 (Homo sapiens) (UniProt P00519). To be noted: at 0.1 µM.
For assay [15] the target is unchanged. To be noted: at 1 µM.
The target in assay [16] is ALK tyrosine kinase receptor (Homo sapiens) (UniProt Q9UM73). To be noted: at 0.1 µM.
Chain of ALK tyrosine kinase receptor (Homo sapiens) (Q9UM73 19-1620 limits assumed): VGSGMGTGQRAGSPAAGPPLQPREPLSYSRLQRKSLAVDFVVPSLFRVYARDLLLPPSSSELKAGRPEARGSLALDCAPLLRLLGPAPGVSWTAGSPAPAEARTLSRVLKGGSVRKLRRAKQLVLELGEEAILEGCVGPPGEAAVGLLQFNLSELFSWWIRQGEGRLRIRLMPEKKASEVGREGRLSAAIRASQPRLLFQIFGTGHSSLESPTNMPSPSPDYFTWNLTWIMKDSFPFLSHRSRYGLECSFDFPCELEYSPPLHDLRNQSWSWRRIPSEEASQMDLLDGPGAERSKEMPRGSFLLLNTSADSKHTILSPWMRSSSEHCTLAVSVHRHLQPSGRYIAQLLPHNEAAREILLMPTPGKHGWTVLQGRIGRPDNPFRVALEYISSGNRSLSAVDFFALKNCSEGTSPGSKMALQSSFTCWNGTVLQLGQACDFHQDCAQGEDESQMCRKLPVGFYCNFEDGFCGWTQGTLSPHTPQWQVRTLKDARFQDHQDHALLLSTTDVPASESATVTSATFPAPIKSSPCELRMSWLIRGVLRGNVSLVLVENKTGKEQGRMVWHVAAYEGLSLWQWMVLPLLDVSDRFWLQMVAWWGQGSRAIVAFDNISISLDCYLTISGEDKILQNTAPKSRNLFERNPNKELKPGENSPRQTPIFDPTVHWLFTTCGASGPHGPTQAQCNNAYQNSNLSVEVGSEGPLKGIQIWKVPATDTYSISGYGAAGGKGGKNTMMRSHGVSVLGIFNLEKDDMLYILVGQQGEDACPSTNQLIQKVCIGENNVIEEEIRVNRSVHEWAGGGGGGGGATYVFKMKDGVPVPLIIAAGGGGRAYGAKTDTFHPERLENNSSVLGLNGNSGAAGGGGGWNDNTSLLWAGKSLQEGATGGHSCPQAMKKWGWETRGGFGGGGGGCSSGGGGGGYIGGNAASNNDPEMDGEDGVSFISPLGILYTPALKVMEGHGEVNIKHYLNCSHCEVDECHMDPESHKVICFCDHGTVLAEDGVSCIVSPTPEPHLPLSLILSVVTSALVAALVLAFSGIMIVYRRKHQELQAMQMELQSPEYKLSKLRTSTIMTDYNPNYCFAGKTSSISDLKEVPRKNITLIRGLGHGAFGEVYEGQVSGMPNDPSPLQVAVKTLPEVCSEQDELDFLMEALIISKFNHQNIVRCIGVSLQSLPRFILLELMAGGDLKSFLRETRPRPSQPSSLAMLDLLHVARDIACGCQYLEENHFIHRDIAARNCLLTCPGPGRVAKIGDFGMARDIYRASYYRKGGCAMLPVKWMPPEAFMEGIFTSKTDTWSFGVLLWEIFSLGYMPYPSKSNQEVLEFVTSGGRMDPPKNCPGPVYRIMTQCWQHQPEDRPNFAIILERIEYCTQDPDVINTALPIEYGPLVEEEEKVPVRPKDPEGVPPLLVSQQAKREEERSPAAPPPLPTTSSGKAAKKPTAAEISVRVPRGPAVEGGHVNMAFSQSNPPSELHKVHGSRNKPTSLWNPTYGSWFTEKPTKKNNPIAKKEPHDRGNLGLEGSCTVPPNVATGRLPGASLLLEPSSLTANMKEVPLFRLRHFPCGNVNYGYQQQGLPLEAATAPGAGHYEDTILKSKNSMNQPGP
Assay [17] shares this target. To be noted: at 1 µM.
For assay [18], the target named is Tyrosine-protein kinase ABL2 (Homo sapiens) (UniProt P42684). To be noted: at 0.1 µM.
Chain of Tyrosine-protein kinase ABL2 (Homo sapiens) (P42684 whole entry): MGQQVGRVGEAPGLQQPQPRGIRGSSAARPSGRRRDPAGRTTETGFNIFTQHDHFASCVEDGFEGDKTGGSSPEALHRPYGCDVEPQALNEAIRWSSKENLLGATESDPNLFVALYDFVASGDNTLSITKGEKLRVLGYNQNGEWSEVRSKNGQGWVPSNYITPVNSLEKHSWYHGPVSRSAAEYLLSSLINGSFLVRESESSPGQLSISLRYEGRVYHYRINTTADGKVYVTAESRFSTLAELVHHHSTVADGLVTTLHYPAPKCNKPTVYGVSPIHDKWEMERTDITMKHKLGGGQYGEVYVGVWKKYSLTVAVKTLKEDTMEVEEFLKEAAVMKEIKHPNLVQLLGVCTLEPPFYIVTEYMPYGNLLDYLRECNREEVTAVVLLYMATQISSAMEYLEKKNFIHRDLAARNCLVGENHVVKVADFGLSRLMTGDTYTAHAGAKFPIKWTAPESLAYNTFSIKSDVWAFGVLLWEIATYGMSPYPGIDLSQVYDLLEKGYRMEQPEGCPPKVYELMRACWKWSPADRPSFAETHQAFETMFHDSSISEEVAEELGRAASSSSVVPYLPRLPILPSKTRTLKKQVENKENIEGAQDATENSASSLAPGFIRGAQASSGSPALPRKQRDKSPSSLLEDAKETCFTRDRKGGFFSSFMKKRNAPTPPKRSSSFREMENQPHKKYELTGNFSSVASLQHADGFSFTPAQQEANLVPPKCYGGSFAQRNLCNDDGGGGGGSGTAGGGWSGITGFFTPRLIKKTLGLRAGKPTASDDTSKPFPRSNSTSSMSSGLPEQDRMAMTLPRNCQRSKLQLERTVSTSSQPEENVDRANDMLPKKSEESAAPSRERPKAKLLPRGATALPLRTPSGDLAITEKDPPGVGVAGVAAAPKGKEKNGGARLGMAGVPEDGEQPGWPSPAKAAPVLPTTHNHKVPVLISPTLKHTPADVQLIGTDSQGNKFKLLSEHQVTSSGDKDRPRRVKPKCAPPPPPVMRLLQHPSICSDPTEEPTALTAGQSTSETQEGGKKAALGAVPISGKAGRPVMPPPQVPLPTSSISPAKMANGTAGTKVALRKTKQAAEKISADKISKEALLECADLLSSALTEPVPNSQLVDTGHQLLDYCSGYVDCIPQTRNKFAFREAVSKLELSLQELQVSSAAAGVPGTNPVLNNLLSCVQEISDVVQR
The target is the same in assay [19]. To be noted: at 1 µM.
Assay [20] deals with Tyrosine-protein kinase receptor UFO (Homo sapiens) (UniProt P30530). To be noted: at 0.1 µM.
Chain of Tyrosine-protein kinase receptor UFO (Homo sapiens) (P30530 whole entry): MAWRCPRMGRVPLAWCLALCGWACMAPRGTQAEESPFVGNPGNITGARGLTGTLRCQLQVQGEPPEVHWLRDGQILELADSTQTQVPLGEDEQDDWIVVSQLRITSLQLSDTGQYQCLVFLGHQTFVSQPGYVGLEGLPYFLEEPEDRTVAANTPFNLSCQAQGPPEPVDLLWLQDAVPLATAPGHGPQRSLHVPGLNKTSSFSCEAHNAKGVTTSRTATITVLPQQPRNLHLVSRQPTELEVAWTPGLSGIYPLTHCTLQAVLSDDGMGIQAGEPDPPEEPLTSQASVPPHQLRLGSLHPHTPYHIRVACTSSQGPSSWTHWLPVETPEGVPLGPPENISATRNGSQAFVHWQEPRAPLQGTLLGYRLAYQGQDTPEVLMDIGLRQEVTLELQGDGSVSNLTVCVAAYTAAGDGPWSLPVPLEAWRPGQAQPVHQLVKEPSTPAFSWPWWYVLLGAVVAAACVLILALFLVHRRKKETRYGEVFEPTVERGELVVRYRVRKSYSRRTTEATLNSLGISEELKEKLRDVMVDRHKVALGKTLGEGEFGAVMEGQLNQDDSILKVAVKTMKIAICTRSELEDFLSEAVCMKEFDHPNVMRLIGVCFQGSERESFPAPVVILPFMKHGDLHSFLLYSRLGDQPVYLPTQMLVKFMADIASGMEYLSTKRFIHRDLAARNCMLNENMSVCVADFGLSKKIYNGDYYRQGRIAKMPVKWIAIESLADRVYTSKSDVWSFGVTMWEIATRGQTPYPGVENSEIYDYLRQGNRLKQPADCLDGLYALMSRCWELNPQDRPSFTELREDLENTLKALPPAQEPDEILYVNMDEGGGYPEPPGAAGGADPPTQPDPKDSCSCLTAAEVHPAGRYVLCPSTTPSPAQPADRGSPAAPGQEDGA

The inhibition is the drop in the measured response relative to a control, in per cent.

Molecules are shown by their SMILES.

Chain of Serine/threonine-protein kinase PAK 6 (Homo sapiens) (Q9NQU5 whole entry, looked up): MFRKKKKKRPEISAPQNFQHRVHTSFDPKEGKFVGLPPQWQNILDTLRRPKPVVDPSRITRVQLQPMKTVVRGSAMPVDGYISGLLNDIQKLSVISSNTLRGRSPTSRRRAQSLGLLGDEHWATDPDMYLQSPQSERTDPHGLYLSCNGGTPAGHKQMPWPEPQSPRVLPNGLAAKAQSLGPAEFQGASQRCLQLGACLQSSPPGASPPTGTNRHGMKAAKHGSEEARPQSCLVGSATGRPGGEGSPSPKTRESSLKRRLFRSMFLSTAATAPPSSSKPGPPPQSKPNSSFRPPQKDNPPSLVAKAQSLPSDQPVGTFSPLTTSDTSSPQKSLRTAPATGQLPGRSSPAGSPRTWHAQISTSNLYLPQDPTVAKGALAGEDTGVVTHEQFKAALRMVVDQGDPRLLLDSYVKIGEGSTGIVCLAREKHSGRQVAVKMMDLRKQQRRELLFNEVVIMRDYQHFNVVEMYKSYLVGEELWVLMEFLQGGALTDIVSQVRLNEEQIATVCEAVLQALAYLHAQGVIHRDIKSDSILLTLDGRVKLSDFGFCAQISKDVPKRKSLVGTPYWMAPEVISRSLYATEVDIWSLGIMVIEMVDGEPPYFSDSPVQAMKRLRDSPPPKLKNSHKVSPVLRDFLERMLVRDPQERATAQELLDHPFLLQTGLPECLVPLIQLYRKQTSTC

With `O=S(=O)(CCNCc1ccc(-c2ccc3ncnc(Nc4ccc(OCc5cccc(F)c5)c(Cl)c4)c3c2)o1)c1ccccc1`, the inhibition is 0.68% in assay [1]; 3.29% in assay [2]; 4.49% in [3]; 5.17% in [4]; 6.8% in [5]; 1.27% in [6]. In addition, the inhibition was determined as 2.88% in assay [7]; 5.71% in assay [8]; 6.36% in [9]; 2.35% in assay [10]; 3.4% in assay [11]; 5.4% in assay [12]. In addition, the inhibition in assay [13] was 6.85%; in assay [14] it was 5.27%; in [15] it was 10.1%; in assay [16], 4.32%; in [17], 6.67%; in assay [18], 4.64%. Besides, the inhibition in assay [19] is 8.2%; in assay [20], -7.43%.

Take `Cc1cccc(Nc2ncc(-c3ccccc3)o2)c1`: the inhibition was 4.48% in [1]; -0.07% in assay [2]; 8.14% in assay [3]; 5.02% in assay [4]; 19.4% in assay [5]; 2.38% in assay [6]. In addition, the inhibition in [7] is 21.6%; in assay [8], 2.49%; in assay [9], 13.4%; in assay [10], 2.39%; in [11], 5.99%; in assay [12], 3.68%. For the same molecule, the inhibition in assay [13] turned out to be 19.5%; in assay [14], 4.34%; in assay [15], 14.2%; in assay [16] it was 3.9%; in assay [17], 4.76%; in assay [18], 3.13%. Moreover, the inhibition is 18% in [19] and -1.8% in assay [20].

For the molecule `COc1cccc(-c2c[nH]c3c(N/N=C/c4ccncc4)ncnc23)c1`, the inhibition in [1] is -1.79%; in assay [2], 65%; in assay [3] it was 91.1%; in assay [4], 76.2%; in [5], 93.6%; in assay [6], 76.5%. Also, the inhibition in assay [7] was found to be 92.5%; in [8], 79.8%; in assay [9], 92.6%; in assay [10], 11.8%; in [11], 57.7%; in assay [12] it was 73%. The inhibition in assay [13] was determined as 93.2%; in [14] it was 57.6%; in assay [15], 81.7%; in assay [16] it was 0.85%; in assay [17] it was 1.19%; in assay [18], 41.8%. In addition, the results for the inhibition in assay [19] and in assay [20] were 78.6% and -2.43%, respectively.

Consider `c1ccc(-c2nc3n(c2-c2ccc4c(c2)OCO4)CCC3)nc1`, for which the inhibition is -6.18% in assay [1]; 1.4% in [2]; 3.7% in assay [3]; 0.35% in [4]; 2.48% in assay [5]; 1.01% in assay [6]. In addition, the inhibition in assay [7] was 3.51%; in assay [8], 0.69%; in assay [9], 3.62%; in [10], 0.65%; in [11], 6.07%; in [12], 1.92%. In addition, the inhibition in assay [13] came out at 3.95%; in assay [14], 0.85%; in assay [15], 6.39%; in assay [16] it was 0.99%; in assay [17], 1.4%; in assay [18] it was 0.69%. For the same molecule, the figures for the inhibition in assay [19] and in assay [20] were 4.67% and -1.96%, respectively.

For `COc1ccc(-c2cc3c(N)ncnc3o2)cc1`, the inhibition is -9.7% in [1]; 0.23% in assay [2]; 5.63% in assay [3]; -0.22% in assay [4]; 11% in [5]; 0.58% in assay [6]. The inhibition in assay [7] was 11.2%; in [8], -0.72%; in [9], 9.12%; in [10], 0.76%; in [11] it was 2.97%; in [12], -0.25%. The inhibition in [13] is 10.8%; in [14], 2.28%; in assay [15], 11.4%; in assay [16], -1.19%; in assay [17], 1.1%; in [18], 0.1%. The inhibition in assay [19] amounted to 5.3%; in [20], 2.44%.

In the case of `COc1cc2c(cc1Nc1nc(Nc3ccsc3C(N)=O)c3cc[nH]c3n1)N(C(=O)CN(C)C)CCC2(C)C`, the inhibition in [1] was 3.1%; in assay [2], 0.79%; in assay [3] it was 4.14%; in assay [4], 4.5%; in assay [5], 2.9%; in [6], 2.15%. For the same molecule, the inhibition in [7] turned out to be 1.57%; in assay [8] it was 4.15%; in assay [9] it was 2.78%; in assay [10] it was 3.19%; in assay [11], 3.95%; in assay [12], 3.45%. The inhibition came out at 4.27% in assay [13]; 2.57% in [14]; 6.2% in [15]; 95.7% in assay [16]; 78.5% in [17]; 2.86% in assay [18]. For the same molecule, the inhibition in [19] was 4.17%; in [20] it was 47.4%.

Regarding `CCCN(CCS(C)(=O)=O)Cc1ccc(-c2ccc3ncnc(Nc4ccc(OCc5cccc(F)c5)c(Cl)c4)c3c2)o1`, the inhibition in [1] came to 0.49%; in [2] it was 2.99%; in [3], 2.9%; in assay [4], 3.87%; in assay [5], 1.99%; in assay [6], 3.22%. In addition, the inhibition in assay [7] was found to be 3.73%; in assay [8], 3.51%; in assay [9], 3.02%; in [10], 1.81%; in assay [11], 2.18%; in assay [12], 3.73%. For the same molecule, the inhibition in assay [13] stood at 3.01%; in assay [14] it was 6.06%; in assay [15], 6.41%; in assay [16] it was 1.67%; in assay [17], 4.89%; in assay [18], 7.3%. Also, the results for the inhibition in [19] and in [20] were 5.25% and -1.63%, respectively.

For the molecule `COC(=O)Nc1nc2ccc(S(=O)(=O)c3ccc(NC(=O)Nc4cc(C(F)(F)F)ccc4F)cc3)cc2[nH]1`, the inhibition in assay [1] is -4.19%; in [2], 1.6%; in assay [3], -0.55%; in assay [4] it was 2.6%; in assay [5] it was -0.47%; in assay [6], 0.84%. Besides, the inhibition in [7] came to 3.17%; in [8], 2.16%; in assay [9], 4.69%; in assay [10], 2.49%; in [11] it was 1.15%; in [12], 0.34%. In addition, the inhibition in assay [13] is 1.69%; in [14], 3.92%; in assay [15], 9.87%; in [16], 2.66%; in assay [17], 3.54%; in [18] it was 5.17%. In addition, the inhibition in [19] is 6.34%; in assay [20] it was -5.56%.

On to `Cc1ccc(O)cc1Nc1ccnc2cc(-c3ccccn3)ccc12`, for which the inhibition in assay [1] came to 4.08%; in assay [2], 93.5%; in [3] it was 96.2%; in assay [4], 94.7%; in assay [5], 97.2%; in [6] it was 93.6%. For the same molecule, the inhibition in assay [7] was 97.9%; in assay [8], 94%; in assay [9], 98%; in assay [10], 10.1%; in assay [11], 50.7%; in assay [12], 95.5%. Besides, the inhibition in assay [13] came to 98.2%; in [14], 84.3%; in [15], 89.4%; in assay [16] it was 5.32%; in assay [17], 34.1%; in assay [18], 74.3%. The inhibition was 95.7% in assay [19] and -5.44% in [20].

On to `O=C(Nc1n[nH]c2cc(-c3ccc(F)cc3)ccc12)C1CC1`, for which the inhibition was -5.36% in [1]; 9.03% in assay [2]; 23.3% in [3]; 11.3% in [4]; 46.6% in [5]; 11.5% in assay [6]. Besides, the inhibition in assay [7] stood at 55.2%; in assay [8], 7.91%; in assay [9], 33.9%; in assay [10], 19.5%; in assay [11], 69.4%; in assay [12], 10.8%. In addition, the inhibition in assay [13] stood at 40.1%; in assay [14], 5.81%; in assay [15] it was 40.4%; in [16] it was 1.12%; in assay [17], 2.06%; in assay [18], 3.46%. Also, the inhibition in assay [19] was 12.3%; in [20], -5.44%.

For the molecule `CNC(=O)c1cc(-c2ccc(F)cc2)cc(-c2ccc(S(=O)(=O)N3CCCC3)cc2)c1N`, the inhibition is -8.22% in assay [1]; 2.54% in assay [2]; 2.4% in [3]; 3.29% in assay [4]; 3.32% in assay [5]; 0.22% in assay [6]. Further, the inhibition was 0.79% in assay [7]; 1.67% in assay [8]; 1.16% in [9]; 2.5% in assay [10]; 2.16% in assay [11]; 3.15% in assay [12]. The inhibition in [13] came out at 4.16%; in assay [14], 3.12%; in assay [15], 5.19%; in [16], 1.91%; in assay [17], 2.88%; in assay [18], 2.17%. In addition, the inhibition in assay [19] was 3.71%; in assay [20] it was -5.35%.

`CCn1cc(-c2ccnc3[nH]ccc23)c(-c2cccc(NC(=O)Nc3ccc(OCc4ccccc4)cc3)c2)n1`: the inhibition was 3.29% in assay [1]; 1.22% in assay [2]; -1.34% in [3]; 1.15% in assay [4]; 3.55% in assay [5]; 1.36% in assay [6]. Moreover, the inhibition in [7] is 3.02%; in assay [8], 0.71%; in assay [9], 2.72%; in [10], -0.6%; in assay [11], -0.74%; in assay [12] it was 0.58%. For the same molecule, the inhibition in [13] was 0.94%; in [14] it was 1.03%; in assay [15] it was 2.88%; in assay [16] it was 0.6%; in [17] it was 0.71%; in [18] it was 0.39%. Moreover, the inhibition was found to be 6.44% in [19] and 0.7% in [20].

Consider `Fc1ccc(-c2nn3ccccc3c2-c2ccncc2)cc1`, for which the inhibition in [1] is -2%; in assay [2], 1.77%; in assay [3], 2.14%; in [4], 1.59%; in assay [5], 4.98%; in assay [6], -1.48%. The inhibition in assay [7] worked out at 8.75%; in assay [8] it was 0.48%; in [9], 6.96%; in assay [10] it was 0.16%; in assay [11], 4.09%; in [12], 1.97%. For the same molecule, the inhibition in [13] stood at 4.11%; in [14], 1.42%; in assay [15], 9.29%; in [16], 0.44%; in assay [17], 1.88%; in assay [18] it was 3.94%. The inhibition in assay [19] is 7.98%; in assay [20], -2.22%.

These data come from ChEMBL document CHEMBL1961873, “Compounds: GSK PKIS; Assays: Nanosyn kinase panel” (2012).
